# Source: PubChem BioAssay (National Center for Advancing Translational Sciences (NCATS))
# An excerpt weighted towards active compounds, which were near 19% of everything screened.
# HT1080 IDH1KD tx – toxicity to HT-1080 IDH1 knockdown cells (counter line) | hit rate 2% among 360,000 | HT-1080 IDH1 knockdown viability, ATP luminescence, 48 h | Potency, µM (highest dose often 46.1 µM), for the others: at the highest dose activity, negative = toxicity, most hits filed as cytotoxic | AID 686971;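 note: potency is the fitted concentration of half-maximal effect; 0% = DMSO wells and -100% = cell-free medium wells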
#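 IDH1KD HT-1080 cells, 750/well, RPMI + 5% FBS; compound pinned after 2 h settling; 48 h, 37 °C; CellTiter-Glo luminescence; % activity normalised to DMSO and no-cell wells; curves fitted, classed by r2 and efficacy.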
# HT1080NT lethal – kills 2HG-producing HT-1080-NT fibrosarcoma cells; Potency, µM (series often up to 46.1 µM), without a hit: top-dose activity, negative = less viability, usual class: cytotoxic; AID 686970; hit rate 1.6% among 360,000; HT-1080-NT fibrosarcoma viability, CellTiter-Glo ATP luminescence, 48 h;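 note: NT is the 2HG producing partner of a matched IDH1 knockdown line; potency is the fitted concentration of half-maximal effect; 0% = DMSO-treated cells and -100% = media-only wells without cells; nearly all actives have a fitted effect of over 55% in size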
#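 Luminescent CellTiter-Glo readout after 48 hours of compound exposure at 37 degrees C defined viability of HT-1080-NT cells. Activity was normalized to DMSO wells and cell-free media wells; concentration-response curves were fitted and assigned curve classes.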
# IL-1B inflam inh – inhibitors of inflammasome signaling (IL-1 beta secretion); THP-1 LPS/ATP IL-1B secretion, AlphaLISA, 16 h; hits give low values; activity change, % at 57.5 µM; hit rate 4.7% among 360,000; in the data active = activity change below about -50%; inconclusive = mostly about -30% to -49%
#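 THP-1 cells pretreated 1 hr with compounds (up to 57.5 uM final), then stimulated with LPS (250 ng/mL final) plus ATP (1.25 mM final); secreted IL-1B measured by AlphaLISA after 16 hr, decreased signal indicating inhibition.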
# ELG1 repair inh – inhibitors of ELG1-dependent DNA repair in HEK293T cells; hit rate 2.3% among 330,000; HEK293T ELG1-luciferase reporter, luminescence, 16 h; DNA damage induced by 5-fluorouridine; Potency, µM (highest dose often 46.1 µM), without a hit: top-dose activity change, negative = inhibition, actives largely listed as inhibitors; note: potency is the fitted concentration of half-maximal effect; nearly all actives have a fitted effect of over 55% in size
#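 Cells (2,000 per well) received 5-fluorouridine plus test compound or DMSO and were incubated 16 hr at 37 °C, 5% CO2. Luciferase activity was read by luminescence 30 min after ONE-Glo addition; signal suppression marked inhibition of damage-induced ELG1 function.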
# DT40 TDP1 CPT – growth inhibition of DT40 Tdp1-/-;hTDP1 cells with camptothecin (screen for TDP1 inhibitors). chicken DT40 Tdp1-/-;hTDP1 cells + 20 nM CPT, ATP luminescence, 48 h. Potency, µM (top dose mostly 46.2 µM), for the others: at the top dose activity change, negative = growth inhibition, hits mostly inhibitors. hit rate 12% among 420,000. AID 686979; note: potency is the fitted concentration of half-maximal effect; nearly all actives have a fitted effect of over 55% in size
#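 Chicken DT40 Tdp1-/- cells stably complemented with human TDP1 were seeded at 400 cells/well in medium containing 20 nM camptothecin, exposed to pin-transferred compounds, and grown at 37 °C for at least 48 hr. Viability was read as ATP luminescence.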
# DT40 TDP1 no CPT – qHTS for Inhibitors of human tyrosyl-DNA phosphodiesterase 1 (TDP1): qHTS in cells in absence of CPT; DT40 Tdp1-/- hTDP1 cells, no CPT, ATP luminescence, 48 h; Potency, µM (titrated, usually from 46.2 µM), for inactives: at the highest dose activity change, negative = growth inhibition, usual class: inhibitors; hit rate 15% among 420,000; AID 686978, 2013; note: potency is the fitted concentration of half-maximal effect; nearly all actives have a fitted effect of over 55% in size
#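 Growth kinetics read by CellTiter-Glo luminescence after ≥48 hr at 37 °C. Cells: DT40 Tdp1-/- stably carrying human TDP1, 400 per well, compound exposure in the absence of CPT (DMSO vehicle).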
# * = called active by the depositor; u = inconclusive; x = no result given; ! = a repeat was not active; [ ] = another dose, or the depositor's remark. Unless noted, calls come from the whole dose curve; as a rule, active = well fitted curve in the direction sought with a large enough effect; inconclusive = small, poorly fitted or top-dose-only effect, or another doubt; inactive = no such curve, though single readings can be large; an effect the other way counts as inactive or inconclusive. Unless noted, % is set by controls: 0 for no effect and ±100 for the full control effect.
SMILES,HT1080 IDH1KD tx,HT1080NT lethal,IL-1B inflam inh,ELG1 repair inh,DT40 TDP1 CPT,DT40 TDP1 no CPT
COc1cc(/C=N/NC(=O)Cn2nnc3ccccc32)ccc1O,0%,1%,13,9%,-13%,u
Nc1nc[nH]c(=O)c1N,x,x,x,x,0%,-7%
O=C(CN1CCN(Cc2ccccc2)CC1)N/N=C/C=C/c1ccccc1[N+](=O)[O-],20%,9%,-2,-3%,-19%,u
O=C(CN1C(=O)NC2(CCCCC2)C1=O)Nc1ccc(Cl)cc1,0%,-13%,3,6%,-23%,u
O=c1[nH]cnc2c1ncn2C1OCC(O)C(O)C1O (centres undefined),0%,1%,7,x,-9%,-11%
COc1cc(C(=O)ON=C2C3CC4CC(C3)CC2C4)cc(OC)c1OC,-8%,-16%,0,23µM*,u,-17%
OC(c1ccc(Cl)c(Cl)c1)c1ncc(-c2ccccc2F)[nH]1 (centres undefined),-30%,-24%,-6,x,u,u
CCOC(=O)C1=C(CN2CCSCC2)NC(=O)NC1c1ccc2c(c1)OCO2 (centres undefined),1%,0%,-5,1%,8%,-17%
COc1ccc(S(=O)(=O)Oc2ccccc2C(=S)N2CCOCC2)cc1,x,x,x,2%,x,x
COc1ccc(/C=N\NC(=O)CNC(=O)C2COc3ccccc3O2)cc1[N+](=O)[O-] (centres undefined),16%,9%,10,-3%,-7%,-28%
Cc1ccc(C)c(NC(=O)CN(C)C(=O)c2ccc3[nH]c4c(c3c2)CC(C)CC4)c1 (centres undefined),u,u,-54*,-11%,u,u
Cc1ccc(OCc2nnn(CC(=O)NS(=O)(=O)c3c(C)noc3C)c2-c2ccccc2)cc1,9%,-12%,5,x,u,1µM*
N#Cc1cc(Cl)c(N2CCOCC2)cc1C#N,0%,-8%,-17,u,-15%,-29%
Cc1cc(=O)oc2cc(OCC(=O)N3CCN(C(=O)C4COc5ccccc5O4)CC3)c(Cl)cc12 (centres undefined),16%,1%,0,u,u,u
COc1ccc([C@H]2CC(=O)C=C(c3ccc(O)cc3)C2)cc1OC,-10%,3%,-17,-29%,u,21µM*
Cc1ccc(C(=O)CCC(=O)Nc2ccccc2F)cc1,14%,5%,-23,u,-15%,19%
CC(=O)c1ccc(NC(=O)c2cc(C3CC3)nc3c2c(C)nn3-c2ccc(C)cc2)cc1,x,x,x,x,-25%,-27%
COCCNC(=O)c1c(N)n(-c2ccccc2)c2nc3ccccc3nc12,12%,-3%,u,u,-29%,-25%
O=C1c2[nH]nc(-c3ccccc3O)c2C(c2cccc(O)c2)N1Cc1ccco1 (centres undefined),u,-13%,-22,-9%,u,u
CC(C)(C)OC(=O)[C@H](Cc1ccccc1)NC(=O)c1[nH]cnc1C(=O)Nc1cccc(Cl)c1,u,u,-51*,u,u,u
Oc1ccc2ccccc2c1C=Nc1ccccc1-c1nc2ccccc2[nH]1,-15%,u,38,u,u,16µM*
CN(c1ccccc1)S(=O)(=O)c1ccc(C(=O)N2CCN(c3ccccc3)CC2)cc1,3%,0%,7,x,-2%,-13%
CCOC(=O)C1=C(CN2CCOCC2)NC(=O)NC1c1cccc([N+](=O)[O-])c1 (centres undefined),4%,7%,10,0%,8%,6%
COc1ccc(N2CCN(C(c3ccccc3)c3nnnn3Cc3ccccc3)CC2)cc1 (centres undefined),x,x,x,x,u,16µM*
CCN(CC)S(=O)(=O)c1nnc(NC(=O)COc2ccccc2F)s1,x,x,x,x,-12%,-28%
SMILES,HT1080 IDH1KD tx,HT1080NT lethal,IL-1B inflam inh,ELG1 repair inh,DT40 TDP1 CPT,DT40 TDP1 no CPT
O=c1c(-c2cc(-c3ccccc3)nc3c2COc2ccc(Cl)cc2-3)coc2ccc(F)cc12,x,x,x,x,3%,7%
COC(=O)Nc1ccc(S(=O)(=O)N(C)C)cc1,-6%,3%[9.24 µM],4,x,u,-13%
Cc1c(C(=O)NCc2cccc([N+](=O)[O-])c2)sc(=O)n1Cc1ccccc1F,-19%,5%,u,x,u,u
O=C(Nc1cnn(C23CC4CC(CC(C4)C2)C3)c1)c1cnn2c(C(F)(F)F)cc(-c3ccco3)nc12,-2%,0%,-80*,u,18µM*,16µM*
O=C(Nc1cccc(S(=O)(=O)N2CCCCC2)c1)c1ccccn1,14%,14%,-84*,4%,-19%,-26%
CC(C)(C)NC(=O)C1(C)CCC(=O)N1C1CC1 (centres undefined),23%,29%,15,x,10%,1%
O=C(Nc1ccc(Cl)cc1)NC1CCCCC1Cc1ccco1 (centres undefined),u,u,-8,-16%,u,18µM*
COCCNC(=O)C1(C)CCCN(C(=O)COc2ccccc2)C1 (centres undefined),5%,u,-85*,x,21µM*,1.8µM*
COc1ccc(C(=O)C2CCCN(C(=O)C3=CCCC3)C2)c(C)c1 (centres undefined),-10%,-4%,-8,-18%,u,23µM*
Cc1ccccc1C(=O)Nc1c(C(=O)N(CCN(C)C)Cc2ccco2)oc2ccccc12,u,-18%,0,6%,u,u
O=C(N/N=C/c1c(O)n(Cc2ccccc2)c(=O)c2ccccc12)c1cccnc1,15µM*,13µM*,111,u,u,9.2µM*
C=C(c1ccc2ccccc2n1)c1cccs1,x,x,x,x,11µM*,14µM*
CNc1cncc(-c2ccc(F)cc2F)n1,-1%,1%,u,x,-29%,-26%
CC1(c2nnc(-c3cccc(Cl)c3)o2)CC(c2ccc(C#N)cc2)=NO1 (centres undefined),13%,18%,-10,x,u,18µM*
C=CCn1c(=NC(=O)c2ccccc2[N+](=O)[O-])sc2cc(S(C)(=O)=O)ccc21,-6%,-11%,-2,u,16µM*,21µM*
CCOC(=O)C1(CCOc2ccccc2)CCN(Cc2ccc(OC)c(COC)c2)CC1,13µM*,u,-52*,u,18µM*,18µM*
Cc1cccc(CN2CCN(C(=O)CN(C)C(C)C(=O)Nc3ccc(C(N)=O)cc3)CC2)c1 (centres undefined),-1%,-1%,-2,0%,-18%,-29%
O=c1c2ccccc2sn1-c1cc(S(=O)(=O)N2CCOCC2)ccc1N1CCCCC1,x,x,x,x,2.5µM*,5.6µM*
